Several values for one entry are separate records, joined by “and”; a condition that tells them apart may be missing. Equal values may be shown once. Records with an inconclusive call do not appear. A call without a number means that no potency is given here. Activity calls are given as the source filed them. Unless noted, the call rests on the fitted dose curve; in most records, active means well fitted curve in the direction sought with a large enough effect; inconclusive means small, poorly fitted or top-dose-only effect, or another doubt; inactive means no such curve, though single readings can be large; an effect the other way counts as inactive or inconclusive.
Tests used:
[1] = Cell Viability - H-4-II-E (AID 543);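 further: cells exposed to compound for 40 hours; nearly all actives have a fitted effect of over 35% in size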
Summary of the method: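 CellTiter-Glo luminescence (intracellular ATP) measured after 40 h compound exposure at 37 °C in H-4-II-E rat hepatoma cells seeded at 1500/well. Values are AC50s fitted with the standard Hill equation.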

[2] = Cell Viability - Mesenchymal (AID 546);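 further: cells exposed to compound for 40 hours before reading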
Summary of the method: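 CellTiter-Glo luminescence (intracellular ATP, 20 min room temperature) after 40 hr compound exposure at 37 °C of 1000 glomerulus-derived human kidney mesenchymal cells/well; AC50 values obtained by fitting qHTS concentration-response data to the Hill equation.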

[3] = Cellular Toxicity (caspase-3) Renal Proximal Tubule (AID 667);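 further: cells exposed to compound for 16 hours at 37 °C before detection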
Summary of the method: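 AC50 derived by standard Hill fit of concentration-response data, normalized between DMSO basal and 10 uM staurosporine as 100% stimulation. Cells: primary rat kidney proximal tubule, 16 h treatment at 37 °C.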

[4] = MultiTox-Fluor Cytotoxicity Assay - LYMP1-002 - Dead Cells (AID 960); further: nearly all actives have a fitted effect of over 60% in size
Summary of the method: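 Dead-cell fluorescence (Ex/Em 485/520) after 16 h compound exposure at 37 C of LYMP1-002 lymphoblastoid cells in complete medium; AC50 by Hill equation, with data scaled between DMSO and 15 uM tetraoctylammonium bromide.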

[5] = MultiTox-Fluor Cytotoxicity Assay - LYMP1-003 - Live Cells (AID 962);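 further: cells exposed to compound for 16 hours at 37 °C; cytotoxic hits lower the live-cell protease signal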
Summary of the method: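 Live-cell protease activity (GF-AFC substrate, 405/510 nm, 60 min at room temperature) after 16 h, 37 C compound exposure of human lymphoblastoid LYMP1-003 cells; concentration-response fitted to the Hill equation for AC50.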

[6] = Cell Viability - LYMP2-004 (AID 966); further: nearly all actives have a fitted effect of over 65% in size
Summary of the method: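 AC50 values come from Hill modelling of concentration-dependent loss of intracellular ATP, measured by CellTiter-Glo luminescence. Human LYMP2-004 lymphoblastoid cells (2500/well) were exposed to compound for 24 h at 37 C.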

[7] = Cell Viability - LYMP2-007 (AID 979);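 further: cells exposed to compound for 24 h before reading; nearly all actives have a fitted effect of over 60% in size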
Summary of the method: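 AC50 values come from Hill-equation fits of luminescent intracellular ATP (CellTiter-Glo, 30 min, room temperature) following 24 h compound exposure at 37 C. Cells: LYMP2-007 lymphoblastoid line, 2500 per well, in complete culture medium.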

[8] = Cell Viability - LYMP2-012 (AID 982);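 further: cellular ATP by luciferase luminescence where a drop means cytotoxicity; cells exposed to compound for one day before reading; nearly all actives have a fitted effect of over 55% in size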
[9] = Cell Viability - LYMP2-016 (AID 984); further: nearly all actives have a fitted effect of over 55% in size
Summary of the method: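 Cells were seeded at 2500 per well and rested 5 hr before a 24 hr compound exposure at 37 C. Viability was then gauged as cellular ATP by luciferase luminescence, with AC50 values fitted to the Hill equation.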

[10] = target: Peroxisome proliferator-activated receptor gamma (Homo sapiens) (UniProt P37231); test: qHTS assay for small molecule agonists of peroxisome proliferator-activated receptor gamma signaling (AID 588536; active means well fitted curve in the direction sought with a large enough effect in the signal ratio, with a control signal flat, not every such curve was filed as active; the % refers to the signal ratio)
Sequence of Peroxisome proliferator-activated receptor gamma (Homo sapiens) (P37231 whole entry, looked up): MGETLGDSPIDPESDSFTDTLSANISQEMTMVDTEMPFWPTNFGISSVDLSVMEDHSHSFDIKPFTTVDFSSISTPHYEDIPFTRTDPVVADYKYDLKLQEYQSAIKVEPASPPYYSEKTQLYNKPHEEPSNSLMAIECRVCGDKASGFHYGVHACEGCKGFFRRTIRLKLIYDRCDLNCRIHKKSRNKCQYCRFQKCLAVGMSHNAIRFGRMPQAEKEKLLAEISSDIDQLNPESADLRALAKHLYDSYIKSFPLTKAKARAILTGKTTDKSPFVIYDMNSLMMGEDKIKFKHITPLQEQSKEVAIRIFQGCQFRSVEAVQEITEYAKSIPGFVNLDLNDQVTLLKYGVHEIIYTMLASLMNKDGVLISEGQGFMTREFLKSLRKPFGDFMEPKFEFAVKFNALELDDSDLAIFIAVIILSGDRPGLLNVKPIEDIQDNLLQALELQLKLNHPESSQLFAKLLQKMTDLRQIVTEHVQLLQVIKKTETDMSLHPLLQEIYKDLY
Summary of the method: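 Beta-lactamase reporter read-out: CCF4 fluorescence (ex 405, em 460/530 nm) after 2 h at RT. HEK293 GeneBLAzer cells were treated for 16 h at 37 C. Hill fits gave EC50 and efficacy versus 2 uM rosiglitazone (100%) and DMSO (0%).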

[11] = qHTS assay for small molecule agonists of retinoid X receptor alpha signaling (AID 588544); settings: HEK293T RXRa-UAS-bla, beta-lactamase reporter, 18 h; 530 nm emission
[12] = target: Tumor necrosis factor (Homo sapiens) (UniProt P01375); test: qHTS assay to identify small molecules that stimulate Tumor Necrosis Factor-alpha (TNF-alpha) secretion (AID 651757; active means well fitted curve in the direction sought with a large enough effect in the signal ratio; the % refers to the signal ratio)
Sequence of Tumor necrosis factor (Homo sapiens) (P01375 whole entry, looked up): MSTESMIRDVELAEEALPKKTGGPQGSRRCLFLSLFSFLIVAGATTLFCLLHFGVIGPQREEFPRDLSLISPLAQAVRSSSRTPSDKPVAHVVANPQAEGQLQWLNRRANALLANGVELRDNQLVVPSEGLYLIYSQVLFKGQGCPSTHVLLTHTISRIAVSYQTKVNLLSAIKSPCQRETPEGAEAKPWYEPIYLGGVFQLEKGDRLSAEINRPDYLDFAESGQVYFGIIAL
Summary of the method: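 Secreted TNF-alpha quantified by TR-FRET sandwich of two labeled anti-TNF-alpha antibodies, incubated 3 hr at room temperature. Preceded by 17 hr, 37 C compound treatment of THP-1 cells at 3000 cells/well.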

[13] = qHTS assay for small molecule agonists of the antioxidant response element (ARE) signaling pathway measured by Nrf2-dependant transcriptional activity (AID 720636; active means well fitted curve in the direction sought with a large enough effect in the repeat runs; an effect the other way counts as inactive or inconclusive;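 further: HepG2 cells with an ARE-driven luciferase reporter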)
Summary of the method: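 Attachment 6 hr at 37 C, then compound versus DMSO vehicle for 16 hr in ARE-luc HepG2 cells (1% dialyzed FBS); luminescence recorded 30 min after ONE-Glo addition at room temperature.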

[14] = qHTS assay for small molecule antagonists of the retinoid-related orphan receptor gamma (ROR-gamma) signaling pathway - cell viability counter screen (AID 720652; active means well fitted curve in the direction sought with a large enough effect in the repeat runs; an effect the other way counts as inactive or inconclusive;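 further: CHO reporter cells with doxycycline-induced ROR-gamma expression; compound exposure lasted 16 hr before ATP read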)
Summary of the method: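 Cytotoxicity counter screen: intracellular ATP (CellTiter-Glo luminescence) measured in the doxycycline-induced CHO RORE-luciferase reporter line after 16 hr compound exposure at 37 C, 5% CO2.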

[15] = target: Nuclear receptor subfamily 1 group I member 2 (Rattus norvegicus) (UniProt Q9R1A7); test: qHTS assay for small molecule activators of the rat pregnane X receptor (rPXR) signaling pathway (AID 651751; call rule not given here); settings: rPXR reporter cells, luciferase (One-Glo), 24 h
Sequence of Nuclear receptor subfamily 1 group I member 2 (Rattus norvegicus) (Q9R1A7 whole entry, looked up): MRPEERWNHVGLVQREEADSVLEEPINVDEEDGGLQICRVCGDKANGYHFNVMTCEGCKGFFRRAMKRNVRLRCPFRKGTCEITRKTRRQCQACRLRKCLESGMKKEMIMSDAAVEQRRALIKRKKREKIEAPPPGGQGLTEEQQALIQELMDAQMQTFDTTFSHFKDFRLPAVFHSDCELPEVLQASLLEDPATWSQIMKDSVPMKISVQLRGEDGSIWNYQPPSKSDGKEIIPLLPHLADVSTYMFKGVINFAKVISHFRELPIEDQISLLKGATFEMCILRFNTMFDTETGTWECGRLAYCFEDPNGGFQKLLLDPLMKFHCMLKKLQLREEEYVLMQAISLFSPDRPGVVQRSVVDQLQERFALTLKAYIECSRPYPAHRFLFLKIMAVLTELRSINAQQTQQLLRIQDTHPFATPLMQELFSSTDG

[16] = Cell Viability - N2a (AID 540); settings: N2a mouse neuroblastoma cell viability; activity change, negative = cytotoxicity: at 92.2 µM (top of the series); further: nearly all actives have a fitted effect of over 45% in size
Summary of the method: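 CellTiter-Glo ATP luminescence, read 20 min after reagent at room temperature, reported viability following 40 h compound treatment at 37 °C. N2a mouse neuroblastoma cells seeded 1500/well; Hill equation gave AC50.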

[17] = target: Cytochrome P450 3A4 (Homo sapiens) (UniProt P08684); test: qHTS Assay for Inhibitors and Substrates of Cytochrome P450 3A4 (AID 884); further: nearly all actives have a fitted effect of over 50% in size
Sequence of Cytochrome P450 3A4 (Homo sapiens) (P08684 whole entry, looked up): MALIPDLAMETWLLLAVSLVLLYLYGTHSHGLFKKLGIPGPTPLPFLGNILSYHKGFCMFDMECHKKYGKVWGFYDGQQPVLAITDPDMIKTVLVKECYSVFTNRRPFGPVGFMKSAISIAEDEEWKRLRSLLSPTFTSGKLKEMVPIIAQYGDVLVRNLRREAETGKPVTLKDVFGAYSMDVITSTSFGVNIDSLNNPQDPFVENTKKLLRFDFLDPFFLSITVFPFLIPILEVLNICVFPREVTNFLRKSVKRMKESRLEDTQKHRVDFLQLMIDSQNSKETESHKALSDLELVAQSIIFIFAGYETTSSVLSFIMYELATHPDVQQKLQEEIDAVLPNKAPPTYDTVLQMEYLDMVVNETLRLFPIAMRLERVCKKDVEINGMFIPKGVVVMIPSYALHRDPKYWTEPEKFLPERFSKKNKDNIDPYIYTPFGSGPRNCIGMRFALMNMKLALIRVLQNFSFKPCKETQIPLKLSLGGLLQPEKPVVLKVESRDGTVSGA
Summary of the method: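 Luminescent readout of luciferin produced by CYP3A4 (20 nM) dealkylation of Luciferin-PPXE, 25 uM (its KM). NADPH-driven reaction ran 60 min at RT after 10 min compound preincubation; data scaled to 57 uM ketoconazole as 100% inhibition.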

[18] = qHTS assay for small molecule antagonists of retinoid X receptor alpha signaling (AID 588546; active means well fitted inhibition curve with a large enough effect in the signal ratio, with a control signal flat, not every such curve was filed as active; the % refers to the signal ratio;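 further: cells stimulated with 9-cis-retinoic acid as agonist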); settings: HEK293T RXRa-UAS-bla, beta-lactamase ratio, antagonist mode; measured here: W530 green channel, cytotoxicity proxy
Summary of the method: (§1)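 Beta-lactamase reporter inhibition, read as CCF4 fluorescence ratio (ex 405, em 460/530 nm) after 2 h at RT. HEK293T UAS-bla cells, 2500/well, were stimulated with 9-cis-RA at 500 or 100 nM final alongside test compound for 18 h at 37 C.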

[19] = target: Retinoic acid receptor RXR-alpha (Homo sapiens) (UniProt P19793); test: as above; settings: HEK293T RXRa-UAS-bla, beta-lactamase ratio, antagonist mode
Sequence of Retinoic acid receptor RXR-alpha (Homo sapiens) (P19793 whole entry, looked up): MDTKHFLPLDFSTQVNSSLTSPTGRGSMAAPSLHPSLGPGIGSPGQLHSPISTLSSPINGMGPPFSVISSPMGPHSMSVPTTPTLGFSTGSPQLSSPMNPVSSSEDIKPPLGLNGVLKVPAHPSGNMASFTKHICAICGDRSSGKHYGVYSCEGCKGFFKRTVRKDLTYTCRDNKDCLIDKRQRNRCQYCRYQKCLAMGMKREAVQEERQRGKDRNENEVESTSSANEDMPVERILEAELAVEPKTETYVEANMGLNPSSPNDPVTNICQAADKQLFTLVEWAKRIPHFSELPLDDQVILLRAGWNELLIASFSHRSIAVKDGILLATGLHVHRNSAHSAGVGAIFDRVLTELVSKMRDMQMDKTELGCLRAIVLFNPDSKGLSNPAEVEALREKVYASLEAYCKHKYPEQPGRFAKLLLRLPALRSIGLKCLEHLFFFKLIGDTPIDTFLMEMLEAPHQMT
Summary of the method: as §1

[20] = target: Nuclear receptor ROR-gamma (Homo sapiens) (UniProt P51449); test: qHTS assay for small molecule antagonists of the retinoid-related orphan receptor gamma (ROR-gamma) signaling pathway (AID 651802);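 further: CHO cells with doxycycline-induced ROR-gamma expression; luciferase reporter luminescence driven by ROR response element; nearly all actives have a fitted effect of over 60% in size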
Sequence of Nuclear receptor ROR-gamma (Homo sapiens) (P51449 whole entry, looked up): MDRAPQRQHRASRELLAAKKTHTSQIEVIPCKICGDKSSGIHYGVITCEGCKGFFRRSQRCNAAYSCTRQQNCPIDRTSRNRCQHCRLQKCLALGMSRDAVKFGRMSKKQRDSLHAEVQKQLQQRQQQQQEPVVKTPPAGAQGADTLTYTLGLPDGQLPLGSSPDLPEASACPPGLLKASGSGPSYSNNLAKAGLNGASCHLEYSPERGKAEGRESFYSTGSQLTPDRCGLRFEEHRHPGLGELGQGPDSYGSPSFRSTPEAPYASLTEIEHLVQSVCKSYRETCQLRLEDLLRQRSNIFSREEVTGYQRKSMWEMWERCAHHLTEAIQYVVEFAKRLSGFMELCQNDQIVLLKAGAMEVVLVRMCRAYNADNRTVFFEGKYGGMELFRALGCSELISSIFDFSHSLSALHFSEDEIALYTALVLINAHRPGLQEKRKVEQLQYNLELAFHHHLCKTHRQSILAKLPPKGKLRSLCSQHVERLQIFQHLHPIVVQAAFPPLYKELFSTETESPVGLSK
Summary of the method: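 Luminescence (One-Glo, 30 min RT) measured 16 h after compound addition and doxycycline induction at 37C. Reporter: RORE-luciferase under TET-inducible ROR-gamma in CHO cells.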

Row | Compound | Potency [1] | Potency [2] | outcome [3] | Potency [4] | outcome [5] | Potency [6] | Potency [7] | Potency [8] | Potency [9] | outcome [10] | max response [11] | outcome [12] | Potency [13] | Potency [14] | max response [15] | Potency [16] | Potency [17] | max response [18] | max response [19] | Potency [20]
1 | Oc1ccc(Cl)c(Cl)c1Cl | inactive | inactive | inactive | inactive | inactive | inactive | inactive | inactive | inactive | inactive | -5.29% | inactive | inactive | inactive | 8.33% (inactive) | – | – | – | – | –
2 | CCBr | inactive | inactive | inactive | inactive | inactive | inactive | inactive | inactive | inactive | – | -3.72% | inactive | – | inactive | 4.52% (inactive) | inactive | inactive | -5.59% | 2.77% (inactive) | inactive
3 | CNC(=O)O/N=C/C(C)(C)S(C)=O (stereo not drawn) | inactive | inactive | inactive | inactive | inactive | inactive | inactive | inactive | inactive | inactive | -20.3% and 7.58% | inactive | inactive | inactive | 6.61% (inactive) and 1.92% (inactive) | – | inactive | -10.1% and 0.325% | 12.4% (inactive) and -11.4% (inactive) | inactive
4 | CN(C)c1ccc(N(C)C)cc1 | – | inactive | inactive | inactive | inactive | – | – | – | – | inactive | -11.6% | – | – | – | – | – | inactive | -9.82% | 17.1% (inactive) | inactive
5 | ClCC(Br)CBr (stereo not drawn) | inactive | – | inactive | inactive | inactive | inactive | inactive | inactive | inactive | inactive | -9.36% | inactive | inactive | inactive | 0.571% (inactive) | inactive | inactive | -1.84% | 13.4% (inactive) | inactive
6 | CCOP(=S)(OCC)SCCSCC | inactive | inactive | inactive | inactive | – | inactive | inactive | inactive | inactive | inactive | -7.08% and 7.34% | inactive | inactive | inactive | 1.52% (inactive) and -3.09% (inactive) | inactive | – | 7.97% and -18.3% | -3% (inactive) and -2.15% (inactive) | inactive
7 | Nc1cc(Cl)cc(Cl)c1 | inactive | inactive | inactive | inactive | inactive | inactive | inactive | inactive | inactive | inactive | -17% | inactive | inactive | inactive | -0.532% (inactive) | inactive | – | -5.15% | 0.872% (inactive) | inactive
8 | N#CCCC#N | inactive | inactive | inactive | inactive | inactive | inactive | inactive | inactive | inactive | inactive | -20.2% | inactive | inactive | inactive | 2.24% (inactive) | inactive | inactive | -8.53% | 23.2% (inactive) | inactive
9 | C/C=C/C=O | inactive | – | inactive | inactive | – | inactive | inactive | inactive | inactive | inactive | -18.6% | inactive | inactive | inactive | 18.2% (inactive) | inactive | inactive | – | – | inactive
10 | CC[N+](=O)[O-] | inactive | – | inactive | inactive | inactive | inactive | inactive | inactive | inactive | inactive | -9.1% | inactive | inactive | inactive | -6.68% (inactive) | inactive | inactive | -3.61% | 5.74% (inactive) | inactive

From PubChem BioAssay (NCATS)
